In the supplement of paper PMC8728848:
This excerpt belongs to a sample that is enriched for the strongest signals.

Assays:
Test in all cases: glycan array binding signal (z-score within array); higher = stronger binding
Details in all cases: glycan notation: IUPAC condensed, linker removed
[1] = molecular target: GalNAc(b1-4)GlcNAc(b1-2)Man(a1-3)[GalNAc(b1-4)GlcNAc(b1-2)Man(a1-6)]Man(b1-4)GlcNAc(b1-4)GlcNAc
Procedure, shortened: (§1)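 Negative Z-scores can be read as non-binding. The Z-score is calculated within each array and then averaged across arrays of one protein sequence at different concentrations or buffers and across linkers. Arrays, 3228 in all, were curated from the Consortium for Functional Glycomics database and kept only where the protein sequence was available.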

[2] = molecular target: GlcA(b1-3)GlcNAc
Procedure, shortened: as §1

[3] = molecular target: GlcNAc(a1-4)Gal(b1-4)GalNAc
Procedure, shortened: as §1

[4] = molecular target: GlcNAc(a1-4)Gal(b1-4)GlcNAc(b1-3)Gal(b1-4)GlcNAc(b1-3)Gal(b1-4)GlcNAc
Procedure, shortened: as §1

[5] = molecular target: GlcNAc(b1-3)Gal(b1-4)GlcNAc(b1-3)Gal(b1-4)GlcNAc(b1-2)Man(a1-3)[GlcNAc(b1-3)Gal(b1-4)GlcNAc(b1-3)Gal(b1-4)GlcNAc(b1-2)Man(a1-6)]Man(b1-4)GlcNAc(b1-4)GlcNAc
Procedure, shortened: as §1

[6] = molecular target: GlcNAc(b1-3)Gal(b1-4)GlcNAc(b1-3)Gal(b1-4)GlcNAc(b1-3)Gal(b1-4)GlcNAc(b1-2)Man(a1-3)[GlcNAc(b1-3)Gal(b1-4)GlcNAc(b1-3)Gal(b1-4)GlcNAc(b1-3)Gal(b1-4)GlcNAc(b1-2)Man(a1-6)]Man(b1-4)GlcNAc(b1-4)GlcNAc
Procedure, shortened: as §1

[7] = molecular target: GlcNAc(b1-3)Gal(b1-4)GlcNAc(b1-3)Gal(b1-4)GlcNAc(b1-3)Gal(b1-4)GlcNAc(b1-3)Gal(b1-4)GlcNAc(b1-2)Man(a1-3)[GlcNAc(b1-3)Gal(b1-4)GlcNAc(b1-3)Gal(b1-4)GlcNAc(b1-3)Gal(b1-4)GlcNAc(b1-3)Gal(b1-4)GlcNAc(b1-2)Man(a1-6)]Man(b1-4)GlcNAc(b1-4)[Fuc(a1-6)]GlcNAc
Procedure, shortened: as §1

[8] = molecular target: GlcNAc(b1-3)Gal(b1-4)GlcNAc(b1-3)Gal(b1-4)GlcNAc(b1-3)Gal(b1-4)GlcNAc(b1-3)Gal(b1-4)GlcNAc(b1-2)[GlcNAc(b1-3)Gal(b1-4)GlcNAc(b1-3)Gal(b1-4)GlcNAc(b1-3)Gal(b1-4)GlcNAc(b1-3)Gal(b1-4)GlcNAc(b1-6)]Man(a1-6)[GlcNAc(b1-3)Gal(b1-4)GlcNAc(b1-3)Gal(b1-4)GlcNAc(b1-3)Gal(b1-4)GlcNAc(b1-3)Gal(b1-4)GlcNAc(b1-2)Man(a1-3)]Man(b1-4)GlcNAc(b1-4)[Fuc(a1-6)]GlcNAc
Procedure, shortened: as §1

[9] = molecular target: GlcNAc(b1-3)Gal(b1-4)GlcNAc(b1-6)[Gal(b1-3)]GalNAc
Procedure, shortened: as §1

[10] = molecular target: GlcNAc(b1-4)GlcNAc
Procedure, shortened: as §1

[11] = molecular target: GlcNAc(b1-4)GlcNAc(b1-4)GlcNAc(b1-4)GlcNAc(b1-4)GlcNAc
Procedure, shortened: as §1

[12] = molecular target: Kdn(a2-6)Gal(b1-4)GlcNAc
Procedure, shortened: as §1

[13] = molecular target: Man(a1-6)Man
Procedure, shortened: as §1

[14] = molecular target: Neu5Ac(a2-3)Gal(b1-3)GlcNAc(b1-3)Gal(b1-4)GlcNAc
Procedure, shortened: as §1

[15] = molecular target: Neu5Ac(a2-3)Gal(b1-3)[Fuc(a1-4)]GlcNAc(b1-3)Gal(b1-3)[Fuc(a1-4)]GlcNAc
Procedure, shortened: as §1

[16] = molecular target: Neu5Ac(a2-3)Gal(b1-3)[GlcNAc(b1-6)]GalNAc
Procedure, shortened: as §1

[17] = molecular target: Neu5Ac(a2-3)Gal(b1-4)GlcNAc(b1-2)Man(a1-3)[GlcNAc(b1-4)][Neu5Ac(a2-3)Gal(b1-4)GlcNAc(b1-2)Man(a1-6)]Man(b1-4)GlcNAc(b1-4)GlcNAc
Procedure, shortened: as §1

[18] = molecular target: Neu5Ac(a2-3)[GalNAc(b1-4)]Gal(b1-4)GlcNAc
Procedure, shortened: as §1

[19] = molecular target: Neu5Ac(a2-6)Gal
Procedure, shortened: as §1

[20] = molecular target: Neu5Ac(a2-6)Gal(b1-4)GlcNAc(b1-2)Man
Procedure, shortened: as §1

[21] = molecular target: Neu5Ac(a2-6)Gal(b1-4)GlcNAc(b1-3)Gal(b1-4)GlcNAc(b1-3)Gal(b1-4)GlcNAc
Procedure, shortened: as §1

[22] = molecular target: Neu5Ac(a2-6)Gal(b1-4)GlcNAc(b1-3)Gal(b1-4)GlcNAc(b1-3)Gal(b1-4)GlcNAc(b1-2)Man(a1-3)[Neu5Ac(a2-6)Gal(b1-4)GlcNAc(b1-3)Gal(b1-4)GlcNAc(b1-3)Gal(b1-4)GlcNAc(b1-2)Man(a1-6)]GalNAc
Procedure, shortened: as §1

[23] = molecular target: Neu5Ac(a2-8)Neu5Ac(a2-3)Gal(b1-4)GlcNAc
Procedure, shortened: as §1

[24] = molecular target: Neu5Ac(a2-8)Neu5Ac(a2-3)[GalNAc(b1-4)]Gal(b1-4)Glc
Procedure, shortened: as §1

[25] = molecular target: Neu5Ac(a2-8)Neu5Ac(a2-8)Neu5Ac(a2-3)[Gal(b1-3)GalNAc(b1-4)]Gal(b1-4)Glc
Procedure, shortened: as §1

[26] = molecular target: Neu5Ac(a2-8)Neu5Gc(a2-3)Gal(b1-4)GlcNAc
Procedure, shortened: as §1

[27] = molecular target: Neu5Ac(b2-6)GalNAc
Procedure, shortened: as §1

[28] = molecular target: Neu5Gc(a2-3)Gal(b1-3)GlcNAc
Procedure, shortened: as §1

[29] = molecular target: Neu5Gc(a2-8)Neu5Gc(a2-3)Gal(b1-4)GlcNAc(b1-3)Gal(b1-4)GlcNAc
Procedure, shortened: as §1

B1: PX9961C-bth-497-22-497 (Bacteroides thetaiotaomicron) (protein)
chain: DWLDLNTTSSVETGQAIVTLDDAQIALNGIYRLASGHSYYGDNYWYYGDCRAADVQARITKGDGKRVSPYYEYNVLASDNLNIVLPWNTVYKVIRQTNNLIQKIESGSIQSSDTKELNRIKSEALVMRGLSLFNLTRLFGMPYTNDKGASLGVPIETSPSDPTHKPSRSTVAQCYEQVVSDMSNALSGLRQETSNGYINYWAAQALLSRVYLNMGEYQKAYDAATDVIKNNGGRYQLYSYEEYPNVWGQDFQSESLFELYITLSEPSGGTGGEGAPMVYANEATVDWNNLILSEDFLNLLNEDPKDVRHCLTKESVIENNTGLPAAAMHEKVYLAKFPGKTGDDPKTNNICIIRLSEVYLNAAEAGLKKGTDIEEAQGYLNDIISRRTTDTSQQVSTETFTLDRILKERRKELVGEGEVFYDYLRNGLAIERKGSWHLETLKASNAQKIEATDLRIALPIPQSEIDANPNIQQNPR
glycan array binding signal (z-score) [1]: 1.18 | glycan array binding signal (z-score) [2]: 0.671 | glycan array binding signal (z-score) [3]: -0.269 | glycan array binding signal (z-score) [4]: 0.15 | glycan array binding signal (z-score) [5]: 1.6 | glycan array binding signal (z-score) [6]: 0.098 | glycan array binding signal (z-score) [7]: 2.24 | glycan array binding signal (z-score) [8]: -0.034 | glycan array binding signal (z-score) [9]: 1.56 | glycan array binding signal (z-score) [10]: -0.2 | glycan array binding signal (z-score) [11]: -0.492 | glycan array binding signal (z-score) [12]: -0.057 | glycan array binding signal (z-score) [13]: -0.481 | glycan array binding signal (z-score) [14]: 0.993 | glycan array binding signal (z-score) [15]: 2.16 | glycan array binding signal (z-score) [16]: -0.029 | glycan array binding signal (z-score) [17]: -0.279 | glycan array binding signal (z-score) [18]: -0.469 | glycan array binding signal (z-score) [19]: 0.311 | glycan array binding signal (z-score) [20]: -0.411 | glycan array binding signal (z-score) [21]: -0.506 | glycan array binding signal (z-score) [22]: 0.689 | glycan array binding signal (z-score) [23]: -0.198 | glycan array binding signal (z-score) [24]: -0.361 | glycan array binding signal (z-score) [25]: -0.241 | glycan array binding signal (z-score) [26]: 13.7 | glycan array binding signal (z-score) [27]: -0.424 | glycan array binding signal (z-score) [28]: -0.496 | glycan array binding signal (z-score) [29]: 0.531
